From article PMC5700166 come the findings set out here.

Numbering of substitutions follows the chain as printed.

Test in all cases: protein-binding microarray (PBM); PBM: ~300 nM protein, 6 mM HEPES pH 7.8, 80 mM KCl, 0.5 mM EDTA, 0.5 mM EGTA, 6% glycerol, 35 ng/ul poly-dIdC, 1% milk, 1 h, room temperature; Ap Aiptasia and Nv Nematostella (sea anemones) / Co Capsaspora / Aq Amphimedon (sponge) / Dm Drosophila / Hu human; RHD is the Rel homology domain; high values mean tight binding
What all share (conditions): dsDNA, one strand shown

One assay addresses T1, GST-Ap-NF-kB RHD (Exaiptasia pallida (Aiptasia), UniProt A0A913YAJ5 2-422).
T1 sequence: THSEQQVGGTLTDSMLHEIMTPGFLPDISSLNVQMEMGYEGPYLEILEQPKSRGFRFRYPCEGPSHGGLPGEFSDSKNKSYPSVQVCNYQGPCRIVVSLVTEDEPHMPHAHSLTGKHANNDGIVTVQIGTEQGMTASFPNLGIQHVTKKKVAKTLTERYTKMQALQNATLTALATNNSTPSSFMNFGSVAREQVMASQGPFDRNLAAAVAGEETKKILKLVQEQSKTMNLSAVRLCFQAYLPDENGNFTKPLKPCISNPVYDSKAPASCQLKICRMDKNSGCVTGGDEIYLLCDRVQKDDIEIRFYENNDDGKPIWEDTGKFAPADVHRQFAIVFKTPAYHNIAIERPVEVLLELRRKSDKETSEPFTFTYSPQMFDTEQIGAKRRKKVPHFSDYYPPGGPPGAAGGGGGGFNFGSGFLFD

Assay [1] concerns the target T2, GST-Nv-NF-kB (Cys allele) (Nematostella vectensis, UniProt E5G601 2-411).
T2 sequence: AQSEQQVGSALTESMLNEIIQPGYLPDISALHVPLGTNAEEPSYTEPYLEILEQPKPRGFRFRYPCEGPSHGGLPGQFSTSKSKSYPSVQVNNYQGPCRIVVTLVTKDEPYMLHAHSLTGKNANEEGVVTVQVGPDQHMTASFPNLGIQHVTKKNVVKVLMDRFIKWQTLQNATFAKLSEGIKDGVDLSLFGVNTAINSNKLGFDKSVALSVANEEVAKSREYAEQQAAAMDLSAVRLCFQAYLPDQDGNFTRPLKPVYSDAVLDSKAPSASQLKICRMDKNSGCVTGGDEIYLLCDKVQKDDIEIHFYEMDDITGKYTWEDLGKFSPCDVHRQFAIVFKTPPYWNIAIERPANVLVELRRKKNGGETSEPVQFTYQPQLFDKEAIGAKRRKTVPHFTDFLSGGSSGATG

Assay [2] addresses T3, GST-Nv-NF-kB (Ser allele) (Nematostella vectensis, UniProt A7UNT2 2-411).
T3 sequence: T2 sequence with Q21R, C66S, S207N, E215Q, V217A, E225K, A268E, D399E

Another assay addresses T4, GST-Co-NF-kB (Capsaspora owczarzaki, UniProt F1ARL5 200-546).
T4 sequence: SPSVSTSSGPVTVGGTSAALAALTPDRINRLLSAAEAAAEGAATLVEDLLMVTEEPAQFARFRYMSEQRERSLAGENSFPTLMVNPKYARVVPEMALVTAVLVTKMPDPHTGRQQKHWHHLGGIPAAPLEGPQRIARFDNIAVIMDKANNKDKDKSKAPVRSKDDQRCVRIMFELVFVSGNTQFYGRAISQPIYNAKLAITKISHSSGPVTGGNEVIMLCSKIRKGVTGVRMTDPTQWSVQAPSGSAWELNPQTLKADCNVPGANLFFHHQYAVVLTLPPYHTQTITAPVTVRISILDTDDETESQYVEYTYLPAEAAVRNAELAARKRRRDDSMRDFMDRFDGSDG

For a further assay, the target named is T5, GST-Dm-Relish (Drosophila melanogaster, UniProt Q94527 99-473).
T5 sequence: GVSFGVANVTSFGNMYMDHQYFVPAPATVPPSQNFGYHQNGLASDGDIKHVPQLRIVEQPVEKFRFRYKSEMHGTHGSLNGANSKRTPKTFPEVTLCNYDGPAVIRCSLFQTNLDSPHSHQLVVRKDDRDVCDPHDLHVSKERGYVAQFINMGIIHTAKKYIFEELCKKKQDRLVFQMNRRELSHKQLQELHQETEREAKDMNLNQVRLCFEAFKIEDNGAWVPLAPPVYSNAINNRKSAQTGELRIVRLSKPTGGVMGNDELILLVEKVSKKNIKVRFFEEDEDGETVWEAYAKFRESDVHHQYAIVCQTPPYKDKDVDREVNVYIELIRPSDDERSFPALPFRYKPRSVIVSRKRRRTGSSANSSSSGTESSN

The target of a further assay is T6, GST-Aq-NF-kB (Amphimedon queenslandica, UniProt A9Y5G7 2-389).
T6 sequence: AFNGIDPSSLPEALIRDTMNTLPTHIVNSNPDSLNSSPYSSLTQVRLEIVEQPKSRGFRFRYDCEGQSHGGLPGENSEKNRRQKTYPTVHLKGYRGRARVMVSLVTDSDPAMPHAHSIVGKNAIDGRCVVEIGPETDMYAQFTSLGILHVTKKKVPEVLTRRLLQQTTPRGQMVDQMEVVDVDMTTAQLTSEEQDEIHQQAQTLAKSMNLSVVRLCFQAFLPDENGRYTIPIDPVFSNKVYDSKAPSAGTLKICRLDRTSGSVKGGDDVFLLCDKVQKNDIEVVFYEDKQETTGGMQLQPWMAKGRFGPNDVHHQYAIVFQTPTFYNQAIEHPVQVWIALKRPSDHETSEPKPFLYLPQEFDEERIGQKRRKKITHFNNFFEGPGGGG

The target in a further assay is GST-Hu-p50 (Homo sapiens, UniProt P19838 7-356).
GST-Hu-p50, sequence (P19838 7-356): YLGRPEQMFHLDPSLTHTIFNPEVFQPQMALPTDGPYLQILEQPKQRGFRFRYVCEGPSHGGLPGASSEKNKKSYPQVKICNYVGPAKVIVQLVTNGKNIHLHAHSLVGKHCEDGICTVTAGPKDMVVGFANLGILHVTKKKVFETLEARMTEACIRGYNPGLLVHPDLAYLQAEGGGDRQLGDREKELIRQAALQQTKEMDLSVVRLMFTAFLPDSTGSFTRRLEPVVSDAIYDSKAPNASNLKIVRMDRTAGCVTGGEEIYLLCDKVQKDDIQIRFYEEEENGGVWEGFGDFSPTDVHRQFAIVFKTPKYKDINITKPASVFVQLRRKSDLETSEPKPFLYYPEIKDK

For the sequence “CCGATTAACATCAAAAAACCCCCTGATGTTAATCGGGTCTTGATTCGCTTGACGCTGCTG”, the binding signal with GST-Ap-NF-kB RHD was 12.1 z-score; in assay [1], 11.4 z-score; in assay [2], 12.1 z-score; with GST-Co-NF-kB, 5.28 z-score; with GST-Dm-Relish, 11.4 z-score; in the assay with GST-Aq-NF-kB it was 9.82 z-score. Moreover, in the assay with GST-Hu-p50, the binding signal amounted to 8.38 z-score.

Turning to “CCGATTAACATCAGGTTTCCCCATGATGTTAATCGGGTCTTGATTCGCTTGACGCTGCTG”, the binding signal was determined as 6.59 z-score with GST-Ap-NF-kB RHD; 7.14 z-score in assay [1]; 8.78 z-score in assay [2]; 7.88 z-score with GST-Co-NF-kB; 4.69 z-score in the assay with GST-Dm-Relish; 5.35 z-score with GST-Aq-NF-kB. For the same sequence, the binding signal with GST-Hu-p50 was 5.34 z-score.

Take “CCGATTAACATCAGGGGGGAAGATGATGTTAATCGGGTCTTGATTCGCTTGACGCTGCTG”: the binding signal was determined as 4.86 z-score in the assay with GST-Ap-NF-kB RHD; 5.5 z-score in assay [1]; 5.9 z-score in assay [2]; 7.62 z-score with GST-Co-NF-kB; 3.64 z-score in the assay with GST-Dm-Relish; 4.85 z-score with GST-Aq-NF-kB. Besides, the binding signal with GST-Hu-p50 was 4.98 z-score.

“CCGATTAACATCAAGTTTCCCCATGATGTTAATCGGGTCTTGATTCGCTTGACGCTGCTG”: the binding signal in the assay with GST-Ap-NF-kB RHD amounted to 6.19 z-score; in assay [1] it was 6.87 z-score; in assay [2] it was 9.07 z-score; with GST-Co-NF-kB, 9.1 z-score; in the assay with GST-Dm-Relish it was 2.4 z-score; with GST-Aq-NF-kB it was 5.26 z-score. In the assay with GST-Hu-p50, the binding signal turned out to be 5.62 z-score.

For the sequence “CCGATTAACATCAAGATTTCCCCTGATGTTAATCGGGTCTTGATTCGCTTGACGCTGCTG”, the binding signal with GST-Ap-NF-kB RHD was 8.78 z-score; in assay [1], 10.4 z-score; in assay [2] it was 13.2 z-score; with GST-Co-NF-kB, 9.09 z-score; with GST-Dm-Relish, 6.87 z-score; with GST-Aq-NF-kB, 7.44 z-score. The binding signal with GST-Hu-p50 stood at 7.38 z-score.

Consider “CCGATTAACATCAGAAAATTCCCTGATGTTAATCGGGTCTTGATTCGCTTGACGCTGCTG”, for which the binding signal in the assay with GST-Ap-NF-kB RHD amounted to 6.03 z-score; in assay [1], 9.51 z-score; in assay [2], 8 z-score; in the assay with GST-Co-NF-kB it was 4.76 z-score; with GST-Dm-Relish it was 7.55 z-score; in the assay with GST-Aq-NF-kB, 7.67 z-score. In the assay with GST-Hu-p50, this sequence registered a binding signal of 6.47 z-score.

For “CCGATTAACATCAGGGGAACGCATGATGTTAATCGGGTCTTGATTCGCTTGACGCTGCTG”, the binding signal amounted to 5.31 z-score in the assay with GST-Ap-NF-kB RHD; 5.4 z-score in assay [1]; 6.49 z-score in assay [2]; 4.99 z-score with GST-Co-NF-kB; 2.68 z-score in the assay with GST-Dm-Relish; 3.75 z-score in the assay with GST-Aq-NF-kB. This sequence also had a binding signal in the assay with GST-Hu-p50 of 4.2 z-score.

For “CCGATTAACATCAAGGAAATCCCTGATGTTAATCGGGTCTTGATTCGCTTGACGCTGCTG”, the binding signal with GST-Ap-NF-kB RHD stood at 4.83 z-score; in assay [1] it was 4.91 z-score; in assay [2], 2.74 z-score; with GST-Co-NF-kB it was 1.77 z-score; with GST-Dm-Relish, 7.71 z-score; with GST-Aq-NF-kB it was 5.91 z-score. In the assay with GST-Hu-p50, this sequence returned a binding signal of 3.79 z-score.

Regarding “CCGATTAACATCAGGGAATTTAATGATGTTAATCGGGTCTTGATTCGCTTGACGCTGCTG”, the binding signal with GST-Ap-NF-kB RHD was 3.7 z-score; in assay [1] it was 6.07 z-score; in assay [2], 6.59 z-score; with GST-Co-NF-kB, 4.07 z-score; with GST-Dm-Relish, 4.24 z-score; with GST-Aq-NF-kB, 5.09 z-score. Moreover, the binding signal with GST-Hu-p50 turned out to be 4.45 z-score.

“CCGATTAACATCAGGGAAATACATGATGTTAATCGGGTCTTGATTCGCTTGACGCTGCTG”: the binding signal with GST-Ap-NF-kB RHD was found to be 3.25 z-score; in assay [1], 4.47 z-score; in assay [2] it was 4.73 z-score; with GST-Co-NF-kB, 4.08 z-score; in the assay with GST-Dm-Relish it was 8.18 z-score; with GST-Aq-NF-kB, 4.87 z-score. Moreover, the binding signal in the assay with GST-Hu-p50 was 3.02 z-score.

Consider “CCGATTAACATCAGGGGATTATATGATGTTAATCGGGTCTTGATTCGCTTGACGCTGCTG”, for which the binding signal with GST-Ap-NF-kB RHD amounted to 7.99 z-score; in assay [1], 9.17 z-score; in assay [2] it was 9.52 z-score; with GST-Co-NF-kB, 4.18 z-score; with GST-Dm-Relish, 6.72 z-score; in the assay with GST-Aq-NF-kB, 7.52 z-score. Besides, the binding signal with GST-Hu-p50 came out at 6.4 z-score.

In the case of “CCGATTAACATCAGATTCCCCCCTGATGTTAATCGGGTCTTGATTCGCTTGACGCTGCTG”, the binding signal with GST-Ap-NF-kB RHD was determined as 8.5 z-score; in assay [1], 7.01 z-score; in assay [2], 8.24 z-score; with GST-Co-NF-kB, 10 z-score; with GST-Dm-Relish, 6.72 z-score; with GST-Aq-NF-kB, 6.38 z-score. Besides, the binding signal in the assay with GST-Hu-p50 worked out at 7.1 z-score.
